Experimental findings from PubChem BioAssay (Tox21) are described below.

Values without a mark were called inactive. Inconclusive results are not listed. Activity calls are given as the source filed them. Unless noted, the call rests on the fitted dose curve; in most records, active means well fitted curve in the direction sought with a large enough effect in the repeat runs; inconclusive means weak or mixed curves; inactive means no such curve, though single readings can be large; an effect the other way counts as inactive or inconclusive.

Experiment [1] can be described thus: qHTS assay for small molecules that induce genotoxicity in human embryonic kidney cells expressing luciferase-tagged ATAD5 (AID 651632). Further: nearly all actives have a fitted effect of over 15% in size. In a few lines:
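Quantitative HTS in HEK293T expressing luciferase-tagged ATAD5, whose levels rise upon DNA damage. Exposure ran 16 hr at 37C and 5% CO2, with luminescence read 30 min after Amplite addition at room temperature.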
In general terms: qHTS replaces the single test concentration by a dilution series.

Experiment [2] can be described thus: qHTS assay for small molecule disruptors of the mitochondrial membrane potential - cell viability (AID 720634; calls by dose curve;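 further: human HepG2 liver cancer cells; nearly all actives have a fitted effect of over 20% in size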). In a few lines:
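ATP-based luminescent viability readout (CellTiter-Glo, 30 min, room temperature) in HepG2 cells multiplexed with the m-MPI membrane potential dye; compound exposure lasted 1 hr at 37 C.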

Experiment [3] can be described thus: qHTS assay to test for compound auto fluorescence at 590 nm (red) in HepG2 cells (AID 720674). Put shortly: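 Compound auto-fluorescence is scored relative to Rose Bengal sodium, measured at 540/590 nm in live HepG2 cultures after 1 hr compound contact (37 C, 5% CO2).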
Experiment [4] can be described thus: qHTS assay to test for compound auto fluorescence at 535 nm (green) in HepG2 cells (AID 720675).
Experiment [5] in a line: qHTS assay to test for compound auto fluorescence at 460 nm (blue) in HEK293 cells (AID 720678). In a few lines:
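Auto fluorescence in the blue band was quantified as triamterene equivalency. HEK293 cells were seeded at 2,000/well, dosed after a 4-5 hr attachment, and kept overnight at 37C before the 405/460 nm reading.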

Experiment [6] is described as follows: qHTS assay to test for compound auto fluorescence at 590 nm (red) in HEK293 cells (AID 720679). In a few lines:
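Autofluorescence equivalency to Rose Bengal sodium, 540/590nm, in HEK293 cells exposed overnight to 23 nL compound per well.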

Experiment [7] can be described thus: qHTS assay to test for compound auto fluorescence at 535 nm (green) in HEK293 cells (AID 720680).
Experiment [8] in a line: qHTS assay to test for compound auto fluorescence at 460 nm (blue) in HEK293 cell free culture (AID 720681). In a few lines: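 Test compounds were pinned into cell-free culture medium (DMEM with 10% FBS) and fluorescence was read directly at Ex/Em 405/460 nm. Signals were expressed as fluorescence equivalents of triamterene, with DMSO vehicle as control.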
The nature of experiment [9]: qHTS assay to test for compound auto fluorescence at 590 nm (red) in HEK293 cell free culture (AID 720683). In a few lines:
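Tox21 10K library compounds were pinned into cell-free DMEM with 10% FBS and fluorescence was read at excitation 540 nm. Activity is expressed as Rose Bengal sodium equivalency.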

A short description of experiment [10]: qHTS assay to test for compound auto fluorescence at 590 nm (red) in HepG2 cell free culture (AID 720684). Put shortly: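 Ex 540 / Em 590 nm read of compound in cell-free MEM (10% FBS). Rose Bengal sodium reference.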
A short description of experiment [11]: qHTS assay to test for compound auto fluorescence at 535 nm (green) in HepG2 cell free culture (AID 720686).
Experiment [12] can be described thus: qHTS assay to test for compound auto fluorescence at 460 nm (blue) in HepG2 cells (AID 720687). In a few lines: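 Cells (2,000/well in MEM with 10% FBS) attached overnight at 37 C, then were exposed to compound or DMSO for 1 hr at 37 C, 5% CO2. Fluorescence read at Ex/Em 405/460 nm, expressed as triamterene-equivalent signal.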
Experiment [13] concerns the target Glucocorticoid receptor (Homo sapiens) (UniProt P04150). The experiment can be described thus: qHTS assay to identify small molecule agonists of the glucocorticoid receptor (GR) signaling pathway (AID 720691; active means well fitted activation curve with a large enough effect in the signal ratio in the repeat runs, not every such curve was filed as active; the % refers to the signal ratio). Particulars: GR-bla HeLa, beta-lactamase reporter ratio, 18 h; activation: at 62.4 µM (top of the series) unless noted. Put shortly: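 Cells: GR-bla HeLa, endogenous GR with stably integrated GRE-beta-lactamase reporter. Treatment 18 h, 37 C, compounds delivered in DMSO. Detection via LiveBLAzer B/G FRET substrate, 2 h RT, fluorescence intensity.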

Experiment [14] can be described thus: qHTS assay for small molecules that induce genotoxicity in human embryonic kidney cells expressing luciferase-tagged ATAD5 - cell viability (AID 651634; calls by dose curve; further: nearly all actives have a fitted effect of over 25% in size; further: potency means the concentration at half of the fitted maximal effect). In a few lines:
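After 15.5 hr incubation with compound at 37C, 5% CO2, HEK293T ATAD5-luciferase cells received CellTiter-Fluor reagent; fluorescence intensity was quantified following 30 min at 37C.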

Experiment [15] is described as follows: qHTS assay for small molecule disruptors of the mitochondrial membrane potential (AID 720635). Further: potency means the concentration at half of the fitted maximal effect. Put shortly:
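HepG2 cells (2,000/well) attached overnight at 37C, then took compound for 1 hr at 37C, 5% CO2. Mito-MPS dye was added for 30 min; fluorescence was read at 490/535 nm (monomers) and 540/590 nm (aggregates).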

The nature of experiment [16]: qHTS assay to test for compound auto fluorescence at 535 nm (green) in HEK293 cell free culture (AID 720682). Put shortly:
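Cell-free medium (DMEM, 10% FBS) receives compound or DMSO by pintool. Plate read directly at Ex 485/Em 535 nm. Signal converted to fluorescein equivalency.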

Experiment [17] can be described thus: qHTS assay to test for compound auto fluorescence at 460 nm (blue) in HepG2 cell free culture (AID 720685). Put shortly: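 Cell-free plates of MEM plus 10% FBS received 23 nL compound or DMSO vehicle; blue-channel (405/460 nm) intensity scored against triamterene as reference fluorophore.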
Experiment [18] in a line: qHTS assay for small molecule agonists of the p53 signaling pathway - cell viability (AID 651633; calls by dose curve;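 further: p53RE-bla HCT reporter cells with a stable beta-lactamase p53 reporter; nearly all actives have a fitted effect of over 30% in size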). In a few lines:
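p53RE-bla cells, seeded at 4,000 per well and rested 5 h at 37 C/5% CO2, received compounds in DMSO for 16 h at 37 C. CellTiter-Glo was then added, and luminescence was read after 30 min at room temperature to gauge cytotoxicity.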
On the % scale 0 is the no-effect control and ±100 the full control effect.

Sequence of Glucocorticoid receptor (Homo sapiens) (P04150 whole entry, looked up): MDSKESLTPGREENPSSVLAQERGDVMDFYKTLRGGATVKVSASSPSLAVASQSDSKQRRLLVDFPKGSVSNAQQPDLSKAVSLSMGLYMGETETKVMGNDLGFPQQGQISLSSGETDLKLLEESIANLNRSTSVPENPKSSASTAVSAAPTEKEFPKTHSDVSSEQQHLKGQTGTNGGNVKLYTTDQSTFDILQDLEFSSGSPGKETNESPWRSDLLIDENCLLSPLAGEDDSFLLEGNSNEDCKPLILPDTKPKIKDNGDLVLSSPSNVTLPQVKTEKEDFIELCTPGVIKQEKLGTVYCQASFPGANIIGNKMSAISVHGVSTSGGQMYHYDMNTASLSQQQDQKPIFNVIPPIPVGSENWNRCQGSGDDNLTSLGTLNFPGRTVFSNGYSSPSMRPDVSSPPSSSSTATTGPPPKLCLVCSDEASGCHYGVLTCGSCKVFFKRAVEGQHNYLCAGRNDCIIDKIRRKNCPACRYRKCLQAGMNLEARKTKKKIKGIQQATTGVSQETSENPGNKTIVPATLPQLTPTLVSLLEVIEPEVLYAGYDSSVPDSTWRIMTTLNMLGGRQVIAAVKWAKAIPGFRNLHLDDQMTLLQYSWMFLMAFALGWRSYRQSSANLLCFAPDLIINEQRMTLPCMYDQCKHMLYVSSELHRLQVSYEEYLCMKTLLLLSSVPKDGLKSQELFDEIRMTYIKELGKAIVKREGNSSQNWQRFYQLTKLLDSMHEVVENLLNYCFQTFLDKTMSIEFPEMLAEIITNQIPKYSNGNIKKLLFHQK

Turning to `Cc1oc(-c2ccccc2)nc1CCOc1cccc2c1ccn2CCC(=O)O`, the Potency entry in experiment [1], in experiment [2], in experiment [3], in experiment [4], in [6] and in experiment [9] was “inactive” each time. The Potency result in [10], in experiment [11] and in experiment [13] was “inactive” throughout. Further, the compound was classed as inactive in [5], in experiment [7], in experiment [8] and in [12].
In the case of `C=CC(=O)OCCOCCOC(=O)C=C`, in experiment [14], the Potency was 61.4 µM (active). The Potency result in experiment [15], in experiment [3], in [4], in experiment [6], in [10] and in [11] was “inactive” each time. In experiment [13], the Potency entry is “inactive”. Also, the compound was called inactive in experiment [5], in experiment [7], in experiment [16], in experiment [17] and in [12].
As for `COCC(C)OC(C)=O` (stereo unspecified), the Potency result in experiment [1], in experiment [14], in experiment [2], in experiment [15], in experiment [3] and in [6] was “inactive” throughout. Also, the Potency entry in [9], in experiment [10], in experiment [11] and in [13] was “inactive” each time. The compound was classed as inactive in experiment [5], in [7], in experiment [8], in experiment [16], in experiment [17] and in experiment [12].
`COc1cc(Cl)ccc1Oc1ccc(Cl)cc1Cl`: the Potency entry in [1], in experiment [14], in experiment [4], in experiment [6], in experiment [9] and in experiment [10] was “inactive” each time. The Potency result in [11] and in experiment [13] was “inactive” each time. Besides, the Potency in experiment [15] was 23.6 µM (active). In addition, the compound was classed as inactive in experiment [5], in experiment [7], in [8], in [16], in experiment [17] and in experiment [12].
Turning to `Cc1cccc(Nc2ccccc2)c1`, the Potency entry in experiment [18], in experiment [14], in [2], in experiment [3], in experiment [4] and in experiment [6] was “inactive” each time. In addition, the Potency result in experiment [9], in experiment [10] and in [11] was “inactive” throughout. In addition, in experiment [15], the Potency is 43.3 µM (active). Besides, the compound was called inactive in [5], in [7], in [16], in experiment [17] and in [12].
On to `C=CCOc1ccccc1OCC(O)CNC(C)C` (stereo unspecified), for which the Potency entry in [1], in experiment [14] and in [2] was “inactive” in each case. Further, in experiment [3], the fluorescence, relative to Rose Bengal was -0.0179% [at 18.6 µM]. Moreover, the fluorescence, % of fluorescein control in experiment [4] was 0.095% [at 18.6 µM]; in experiment [11], 0.0052% [at 18.6 µM]. Further, in experiment [5], the fluorescence, % of triamterene was 0.0129% [at 18.6 µM]. Further, the fluorescence, % of fluorescein in experiment [7] is -0.0095% [at 18.6 µM]. For the same compound, the fluorescence, % of fluorescent control in experiment [8] is 0.179% [at 18.6 µM]; in [9] it was 0.179% [at 18.6 µM]; in [17], -0.0059% [at 18.6 µM]; in experiment [12], -0.0332% [at 18.6 µM]. For the same compound, in [16], the activity change is -0.0456% [at 18.6 µM]. Moreover, the fluorescence, % of Rose Bengal in [10] was 0.264% [at 18.6 µM].
Consider `O=C(CS)Nc1ccccc1`, for which the Potency result in experiment [1], in experiment [2], in experiment [3], in experiment [4], in [6] and in [9] was “inactive” each time. Also, the Potency result in experiment [10] and in [11] was “inactive” throughout. The compound was called inactive in [5], in [7] and in experiment [12].
As for `CCCNCC(O)COc1ccccc1C(=O)CCc1ccccc1` (stereo unspecified), the Potency result in experiment [14], in experiment [2], in experiment [3], in [4], in experiment [6] and in experiment [9] was “inactive” each time. In addition, the Potency entry in experiment [10] and in experiment [11] was “inactive” each time. Besides, the compound was classed as inactive in experiment [5], in experiment [7], in experiment [8], in [16], in experiment [17] and in [12].
